FBA Mtb inh: Mtb FBA enzyme inhibitors, primary screen, biochemical, fluorescence, strain H37Rv | Fructose-bisphosphate aldolase (Mycobacterium tuberculosis (strain ATCC 25618 / H37Rv)), … | purified M. tuberculosis FBA, fluorescence read-out | inhibition, % at 1 µM | 360,000 tested, 2.3% active; in the data active means inhibition above about 27%
Anthrax LF prot: Bacillus anthracis LF protease inhibitors, primary screen, biochemical, multiplex microsphere, MLPCN library | inhibition, % at 10 µM | Lethal factor (Bacillus anthracis), P15917 | multiplex microsphere protease cleavage assay | 360,000 tested, 0.12% active
Target sequence (P15917 whole entry, looked up): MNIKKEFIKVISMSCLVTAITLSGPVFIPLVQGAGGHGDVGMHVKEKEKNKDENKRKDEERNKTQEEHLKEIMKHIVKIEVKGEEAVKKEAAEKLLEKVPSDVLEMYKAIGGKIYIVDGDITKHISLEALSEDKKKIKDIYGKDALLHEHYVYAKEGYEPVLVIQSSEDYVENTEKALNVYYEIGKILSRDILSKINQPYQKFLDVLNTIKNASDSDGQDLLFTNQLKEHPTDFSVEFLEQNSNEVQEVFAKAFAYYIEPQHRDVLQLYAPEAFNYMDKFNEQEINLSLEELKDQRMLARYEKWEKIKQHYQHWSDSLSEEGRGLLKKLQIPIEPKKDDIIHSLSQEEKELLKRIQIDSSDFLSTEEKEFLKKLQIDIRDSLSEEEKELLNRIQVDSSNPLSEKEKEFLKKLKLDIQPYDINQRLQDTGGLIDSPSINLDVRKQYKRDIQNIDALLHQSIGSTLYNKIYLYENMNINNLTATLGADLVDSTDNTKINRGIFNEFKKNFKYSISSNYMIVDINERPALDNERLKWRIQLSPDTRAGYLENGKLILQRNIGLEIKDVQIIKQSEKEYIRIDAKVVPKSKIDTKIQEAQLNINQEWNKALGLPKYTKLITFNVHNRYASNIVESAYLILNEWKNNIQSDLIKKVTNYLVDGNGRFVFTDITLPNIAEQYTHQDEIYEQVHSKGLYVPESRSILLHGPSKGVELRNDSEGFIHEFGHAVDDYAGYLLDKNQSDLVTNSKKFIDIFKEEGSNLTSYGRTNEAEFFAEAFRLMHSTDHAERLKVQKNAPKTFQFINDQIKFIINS
GDH-TPI counter-1: GDH-TPI coupling enzyme inhibitors, primary screen, artefact control for M. tuberculosis FBA inhibitor project, biochemical, absorbance, full deck; inhibition, % at 4.8 µM; GDH-TPI coupled enzyme counterscreen, NADH absorbance; 360,000 tested, 1.2% active; AID 588335, 2011; in the data active means inhibition above about 30%
BoNT F protease: BoNT/F light chain protease inhibitors, primary screen, biochemical, flow cytometry, MLPCN library | inhibition, % at 10 µM | 360,000 tested, 0.22% active | AID 588497, 2011 | Multiplex microsphere protease cleavage assay | Botulinum neurotoxin type F light chain protease (Clostridium botulinum); in the data active means inhibition above about 35%, passing the limit was not always enough; inconclusive means no clear call, values can overlap the other calls
Bead autofluor: compound fluorescence in toxin protease inhibitor counterscreen; compound autofluorescence counterscreen, microsphere flow cytometry; active compounds read high; 360,000 tested, 3.1% active; fluorescence intensity (no concentration beside the values); in the data active means fluorescence intensity above about 16000; inconclusive means no clear call, values can overlap the other calls
BoNT A protease: BoNT/A light chain protease inhibitors, primary screen, biochemical, flow cytometry, MLPCN library | multiplex microsphere protease substrate cleavage | inhibition, % at 10 µM | 360,000 tested, 0.17% active | AID 588499, 2011
Mtb FBA confirm: M. tuberculosis aldolase blockers, biochemical, fluorescence, strain H37Rv, confirmation. shares compounds with FBA Mtb inh. purified M. tuberculosis FBA, fluorescence read-out. inhibition, % at 1 µM. 5,600 tested, 78% active; in the data active means inhibition above about 27%
GDH-TPI counter-2: GDH-TPI coupling enzyme inhibitors, artefact control for M. tuberculosis FBA inhibitor project, biochemical, fluorescence, high throughput | shares compounds with FBA Mtb inh | GDH-TPI coupled enzyme counterscreen | inhibition, % at 1 µM | 5,600 tested, 81% active; in the data active means inhibition above about 10%
Numbers stand for hits; - = inactive; ? = inconclusive; . = no result given; + = active, no number. Sampled rows, rich in hits. Any-hit rate of the full collection: about 6.7%. Unless noted, no stated cut-off is given here; in the data, active means inhibition above about 30%; inconclusive means no clear call, values can overlap the other calls; inactive means below that.

SMILES	FBA Mtb inh	Anthrax LF prot	GDH-TPI counter-1	BoNT F protease	Bead autofluor	BoNT A protease	Mtb FBA confirm	GDH-TPI counter-2
Cc1ccc2nc(-c3ccc(O)cc3)oc2c1	66	-	-	-	-	-	68	46
Cn1c(=O)c2cc(NC(=S)NC3CCCCC3)ccc2n1C/C=C/c1ccccc1	-	-	-	-	-	-	.	.
O=C(NCC1CC1)C1Cc2c(-c3cccc(F)c3)ccnc2O1 (stereo unspecified)	-	-	-	-	-	-	.	.
COCCCn1cnc2oc3nc4ccccc4nc3c2c1=O	100.1	-	-	-	-	-	85.7	64.5
COc1cc(/C=N/Nc2nc(Nc3ccccc3)nc(-n3nc(C)cc3C)n2)cc(OC)c1OC	-	-	-	-	-	-	.	.
COc1cccc(C(=O)Nc2cccc3ccccc23)c1	-	-	-	-	-	-	.	.
CCOc1cc(C2NC(=O)N(C)C(C)=C2C(=O)OC)cc(Br)c1O (stereo unspecified)	-	-	-	-	-	-	.	.
c1ccc2c(-c3cnc4cccnn34)cncc2c1	40.3	-	-	-	-	-	187.9	106.1
O=C(Nc1ccc(Cl)cc1)Nc1ccccc1C(=O)O	54.4	-	-	-	-	-	-	-
CC(=O)Oc1ccc(C2C3=C(CC(C)(C)CC3=O)Nc3cc4c(cc32)OCCO4)cc1 (stereo unspecified)	47	-	43	-	?	-	72	63
O=C(NCc1cccnc1)c1ccccc1Br	-	-	-	-	-	-	.	.
COC(=O)c1ccc(/C=C/c2ccc3cccc(OC)c3n2)cc1	60	-	37	-	-	-	+	+
O=C(COC(=O)c1cccc(C(F)(F)F)c1)NCc1ccccc1	-	-	-	-	-	-	.	.
O=C(CC(=O)NCc1cccnc1)NCc1cccnc1	-	-	-	-	-	-	.	.
O=C1CC(c2ccc(O)c(O)c2)Oc2c1ccc(O)c2O (stereo unspecified)	-	-	-	-	-	-	.	.
COc1ccc(OC)c(CNC(=O)CCCn2ccc3cc(S(=O)(=O)N4CCCC4)ccc32)c1	-	-	-	-	-	-	.	.
Cc1c(OCC(=O)N2C[C@H]3C[C@@H](C2)c2cccc(=O)n2C3)ccc2c3c(c(=O)oc12)CCCC3	31	-	-	-	-	-	+	+
COc1ccc(-c2cc(C(=O)O)c3sc(N4CCCCC4)nc3n2)cc1OC	93.8	-	-	-	-	-	109.2	67.4
CCOC(=O)C1=C(CSc2nccn2C)NC(=O)NC1c1ccc2c(c1)OCO2 (stereo unspecified)	-	-	-	-	-	-	.	.
CC1(C)CC(=O)c2cc(OCC(=O)N3CCOCC3)ccc2O1	48	-	-	-	-	-	+	+
O=C(NCC1CC1)C1Cc2c(-c3ccc4c(c3)OCO4)ccnc2O1 (stereo unspecified)	54.1	-	-	-	-	-	138.0	94.5
CN(C)CCNC(=O)c1cccc(-c2cnc3c(NC=O)cc(-c4cc(F)c(F)c(F)c4)cn23)c1	-	-	-	-	-	-	.	.
CCCc1nc2oc3c(NCCCN(C)C)ncnc3c2c2c1CCCC2	61	.	-	.	.	.	+	+
Cc1ccc(/C=N/n2cnc3sc(-c4ccccc4)cc3c2=O)o1	-	-	-	-	-	-	.	.
Cc1cc(-c2ccc(Cl)cc2)n2ncnc2n1	27.5	-	-	-	-	-	100.7	91.0
SMILES	FBA Mtb inh	Anthrax LF prot	GDH-TPI counter-1	BoNT F protease	Bead autofluor	BoNT A protease	Mtb FBA confirm	GDH-TPI counter-2
NNc1ccc2c(C(F)(F)F)cc(C(F)(F)F)nc2n1	30	-	-	-	-	-	80	62
CCC(=O)Nc1ccc(Cl)c(Cl)c1	-	-	-	-	-	-	.	.
COC(CNC(=O)c1cccc(-n2c(=S)[nH]c3cc(Cl)ccc3c2=O)c1)OC	68.0	-	-	-	-	-	+	159.1
O=C(OC1CCOC1=O)c1cc(-c2cccs2)nc2ccccc12 (stereo unspecified)	44	-	-	-	-	-	-	-
COC(=O)c1ccc(Nc2nnc(-c3ccc(C)c(S(=O)(=O)NCC4CCCO4)c3)c3ccccc23)cc1 (stereo unspecified)	-	-	-	-	-	-	.	.
COc1ccc(C(=O)N/N=C/c2cc3ccccc3[nH]c2=O)cc1	40	-	50	-	-	-	126	106
COc1ccc(-c2cc3nc(-c4ccccc4)cc(N4CCN(C(=O)c5ccccc5)CC4)n3n2)cc1	-	-	-	-	-	-	.	.
CCOC(=O)Cn1c(-c2ccc(Cl)nc2)nc2ccccc21	43	-	-	-	22764	-	122	106
Cc1ccc(SCCC(=O)OCC(=O)NCC2CCCCC2)cc1	-	-	-	-	-	-	.	.
CCOc1ccc(-c2cc(C)[n+](CCO)c(-c3ccc(OCC)cc3)c2)cc1	63	-	-	-	-	-	67	49
Cc1ccc(NS(=O)(=O)c2cccc(C(=O)NCC3CCCO3)c2)cc1 (stereo unspecified)	-	?	-	?	-	?	.	.
O=C(Nc1cccc(Cl)c1)Nc1ccccc1C(=O)O	78.8	-	-	-	-	-	+	194.9
O=C(CCC(=O)OCC(=O)c1ccc(F)cc1)NC1CCCCC1	-	.	-	.	.	.	.	.
COc1ccc(-c2ccc(/C=N/NC(=O)Cc3nnc(N)s3)o2)cc1Cl	29	-	38	-	-	-	54	30
CCCCC(NC(=O)Cc1c(C)c2cc3c4c(oc3c(C)c2oc1=O)CCCC4)C(=O)O (stereo unspecified)	-	-	-	-	-	-	.	.
Cc1cc2cc3c(C)cc(=O)oc3c(C)c2o1	-	-	-	-	-	-	.	.
Cc1csc2ncc(C(=O)NCc3ccccn3)c(=O)n12	65	-	36	-	-	-	175	147
O=C(COc1ccc2c(c1)C(=O)CC1(CCCCC1)O2)NCc1ccccc1	36.4	-	-	-	-	-	62.5	48.4
Cc1ccccc1-c1nnc(-c2cccs2)o1	29.4	-	-	-	-	-	165.1	128.3
O=c1c2ccccc2nc(/C=C/c2ccc(Br)cc2)n1CCCO	-	-	-	?	-	-	.	.
O=C(Nc1nc2ccccc2s1)c1ccc(F)cc1	-	-	-	-	-	-	.	.
C=C(C)COc1cc2oc(=O)c(CC(=O)N3C[C@H]4C[C@@H](C3)c3cccc(=O)n3C4)c(C)c2cc1Cl	68	-	-	-	-	-	-	-
